We go through 36 compounds from PubChem BioAssay (NCI).

Each structure is given as a SMILES string. About 83,000 compounds went through this panel and 20% of them were active in at least one assay; those are over-represented in the sample as a whole.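 Each cell line was grown in a 96-well plate and treated with one concentration of compound for 48 hours. Values below 10 were considered active.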 Unmarked numbers belong to inactive results. The source made the active and inactive calls.

In this test the test system is MDA-MB-468 breast. Briefly: NCI-60 one-dose screen, 48 h (100 = growth as untreated, 0 = no growth, -100 = all killed). The conditions noted are these: 10 µM unless noted.
With `COc1ccc(-c2c3c(N)nc(-c4ccncc4)nc3nc3c2c(C)nn3-c2ccccc2)cc1`, the growth is 72.7%.

As to `O=c1c2cc(F)ccc2oc2c(NCCNCCO)nc3ccccc3c12`, the growth is -14.5% (active).

As for `COC(=O)c1ccc(Cn2ccc(=O)[nH]c2=O)cc1`, the growth was 104%.

In the case of `NS(=O)(=O)c1ccc(-n2cc(CN3CCNCC3)nn2)cc1`, the growth was -22.4% (active).

Turning to `Cc1ccc2nc(NC(=O)CSC(=S)N3CCN(Cc4ccccc4)CC3)sc2c1`, the growth is -76.4% (active).

Consider `COc1ccc(-c2nc(SC(C)C)nc(NNC(N)=S)c2C#N)cc1`, for which the growth was 21.2%.

On to `COc1ccc(-n2nc(C(=O)Nc3ccc(F)cc3)nc2-c2cc(OC)c(OC)c(OC)c2)cc1`, for which the growth was 91.9%.

In the case of `CC(C)(C)[Si](C)(C)OC1[C@@H](O[Si](C)(C)C(C)(C)C)[C@@H](CNC(=O)NC(=O)NC(=O)CI)O[C@H]1n1cnc2c(NC(=O)Nc3ccccc3)ncnc21` (stereo partly specified), the growth was 75.5%.

As to `COC(=O)Nc1nc2ccc(S(=O)c3ccccc3)cc2[nH]1` (stereo unspecified), the growth is 33.8%.

Regarding `CCn1cnc(C[C@H](NC(=O)[C@@H](NC(=O)Nc2cc(C(F)(F)F)cc(C(F)(F)F)c2)C(C)C)C(=O)OC)c1`, the growth is -81.1% [100 µM] (active).

Regarding `OCCNC(=S)Nc1ccc(-c2nc(N3C[C@H]4CC[C@@H](C3)O4)c3cccn3n2)cc1`, the growth was -24.6% (active).

Take `CS(=O)(=O)c1cccc(-c2c(-c3cccc(OS(N)(=O)=O)c3)nc3sccn23)c1`: the growth is 104%.

As to `FC(F)(F)c1cc(NC2=NCCN=C(Nc3cc(C(F)(F)F)cc(C(F)(F)F)c3)SS2)cc(C(F)(F)F)c1`, the growth is 23.6%.

Regarding `Nc1nc(N)c2nc(CNc3ccc(C(=O)CC(CCC(=O)O)C(=O)O)cc3)cnc2n1` (stereo unspecified), the growth is 65.4%.

On to `CCCCCCCSc1ncnc2[nH]ncc12`, for which the growth is 68.8%.

With `CC(C)CCC[C@@H](C)[C@H]1CC[C@H]2[C@@H]3CC[C@H]4C/C(=N/O)CC[C@]4(C)[C@H]3CC[C@]12C`, the growth was 99%.

Take `O=[N+]([O-])c1ccccc1NC1c2ccccc2Oc2ccccc21`: the growth is 30.6%.

As to `c1ccc2cc(Cn3c[n+](Cc4ccc5ccccc5c4)c4ccccc43)ccc2c1`, the growth is -21% (active).

For the compound `O=C(Nc1cccc(-n2ccc3c(NC(=O)c4ccccc4)nccc32)c1)c1cc(N2CCOCC2)cc(C(F)(F)F)c1`, the growth is -32.3% (active).

On to `CCN(CC)CCn1c(=N)n(CC(O)c2ccc(Cl)c(Cl)c2)c2ccccc21` (stereo unspecified), for which the growth is 21%.

In the case of `NCCN1CCN(c2nccc(-c3ccc4ccccc4c3)n2)CC1`, the growth was 56.2%.

With `O=C(c1ccccc1)N1N=C(c2ccc(-n3ccc(C(F)(F)F)n3)cc2)CC1c1ccc[nH]1` (stereo unspecified), the growth was 86%.

Regarding `O=C(NNC(=O)c1ccncc1)Nc1ccc([N+](=O)[O-])cc1`, the growth is 106%.

With `O=C(CCCCCCN1CC(=O)N2[C@@H](c3cccc(Br)c3)c3[nH]c4ccccc4c3C[C@H]2C1=O)NO`, the growth was 28.1%.

Consider `Cc1ccc(-c2cc3nc(C(Cl)Cl)nc(-c4ccccc4C)n3n2)cc1`, for which the growth was 49.8%.

Regarding `C#C[C@]1(O)CC[C@H]2[C@@H]3CC=C4c5sc(Nc6nc(C)cc(OC)n6)nc5CC[C@]4(C)[C@H]3CC[C@@]21C`, the growth is 63.1%.

`CCCN1C(=O)N(CCC)C2C1NN=c1s/c(=C3\C(=O)N(C(C)C)c4ccccc43)c(=O)n12` (stereo unspecified): the growth is 35.7%.

As to `C[C@@H]1CCC2=C(CCC[C@]2(C)C(=O)O)[C@@]1(C)CCc1ccoc1`, the growth was 95.4%.

In the case of `CC(=O)Oc1ccccc1C(=O)Nc1ccc(C(=O)/C=C/c2ccncc2)cc1`, the growth was 4.04% (active).

Turning to `Cc1cccc([N+](=O)[O-])c1I`, the growth was 104%.

Take `C#C[C@]1(O)CC[C@H]2[C@@H]3CC=C4c5sc(-c6cccc(O)c6)nc5CC[C@]4(C)[C@H]3CC[C@@]21C`: the growth is 1.79% (active).

Take `CN(C)CCCNc1c2ccc(Cl)cc2nc2c1oc1ccccc12`: the growth is -49.6% (active).

Take `C=CCn1c(SCC(=O)Nc2ccc(C(=O)/C=C/c3ccc(Cl)cc3)cc2)nnc1-c1ccc(Cl)cc1`: the growth is 89%.

As for `C/C(=N\O)c1ccc(NC(=O)CSc2nnc(-c3ccccc3)n2-c2ccccc2)cc1`, the growth is 75.4%.

Consider `C=C[C@@H]1C[C@@H]2Cc3ccccc3N1O2`, for which the growth is 97.8%.

`C=CCn1c(SCC(=O)Nc2ccc(C(=O)/C=C/c3ccc(OC)cc3)cc2)nnc1-c1ccc(OC)c(OC)c1`: the growth is 75%.
